Screens as filed in PubChem.
Bim-Bcl-XL: human Bim-Bcl-XL interaction inhibition; Q07817; Bim peptide-Bcl-XL binding, bead flow cytometry, fluorescence; inhibition, % at 10 µM; actives 0.04% (n = 190,000)
Bim-Bcl-B: disrupts Bim peptide binding to human Bcl-B; bead-based flow cytometry; inhibition, % at 10 µM; actives 0.073% (n = 190,000); AID 951;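 further: 0% = tracer peptide without compound and 100% = reference inhibitor peptide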
Bim-Bcl-W: disrupts Bim peptide binding to human Bcl-W | inhibition, % at 10 µM | actives 0.02% (n = 190,000) | bead-based flow cytometry;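 further: 0% = bound tracer without compound and 100% = peptide blocker; higher means less fluorescent Bim peptide bound to Bcl-W beads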
Target sequence (Q92843 whole entry, looked up): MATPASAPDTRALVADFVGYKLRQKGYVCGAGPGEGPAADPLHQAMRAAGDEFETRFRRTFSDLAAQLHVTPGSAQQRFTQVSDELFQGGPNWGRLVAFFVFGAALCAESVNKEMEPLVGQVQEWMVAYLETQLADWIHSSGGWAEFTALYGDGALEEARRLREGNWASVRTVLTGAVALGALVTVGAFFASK
Pf gametocyte: inhibitors of late stage P. falciparum gametocyte viability. P. falciparum stage V gametocytes, ATP luminescence, 24 h. inhibition, % at 10.9 µM. actives 0.065% (n = 150,000);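 active means inhibition above the mean plus 3 SD of compounds within the control limits, set per campaign, cut at about 38% in these data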;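 further: 0% = DMSO wells and 100% = medium only without gametocytes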
Bcl-2 Bim block: inhibitors of Bim-Bcl-2 interaction, human; Bead-based flow cytometry, Bim peptide-Bcl-2 binding; inhibition, % at 10 µM; actives 0.06% (n = 190,000); AID 950; in the data active means inhibition above about 40%;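 further: 0% = no compound wells with probe peptide and 100% = reference peptide inhibitor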
Bfl-1 Bim block: disrupts Bim binding to human Bfl-1; inhibition, % at 10 µM; Bead-based flow cytometry, Bim-Bfl-1 binding inhibition; Q16548; actives 0.12% (n = 190,000);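 further: 0% = wells without compound plus tracer and 100% = blocker peptide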
Starred values were filed as active, the others as inactive; x = not tested or not shown. An excerpt weighted towards active compounds, which were near 0.2% of everything screened. Unless noted, no stated cut-off is given here; in the data, active means inhibition above about 40%.

SMILES	Bim-Bcl-XL	Bim-Bcl-B	Bim-Bcl-W	Pf gametocyte	Bcl-2 Bim block	Bfl-1 Bim block
C1CNC2NCCNC2N1 (stereo unspecified)	4.0	3.0	6.0	x	5.0	4.0
CNC(C(=O)c1ccccc1)C(OC(C)C)c1ccc(Cl)cc1 (stereo unspecified)	-2.0	2.0	0.0	x	-2.0	-2.0
c1ccc(-c2nc(N3CCOCC3)s[n+]2-c2ccccc2)cc1	9.0	-44.0	7.0	4.1	14.0	52.0*
COP(=O)(CC(=O)O)c1ccccc1 (stereo unspecified)	51.0*	95.0*	36.0	x	26.0	-3.0
